High-throughput results (PubChem BioAssay)
Only a selection was taken, and hits are over-represented in it overall.
ST2 inh = inhibitors of human ST2 (IL1RL1) binding to IL-33, primary screen, biochemical, AlphaLISA | Interleukin-1 receptor-like 1 (Homo sapiens), Q01638 | AlphaLISA ST2-Fc/biotin-IL-33 interaction, 1 h | inhibition, % for hits at 17 µM | 2.3% of 78,000 active | AID 1259354, 2018; in the data active means inhibition above about 30%
Target sequence (Q01638 whole entry, looked up): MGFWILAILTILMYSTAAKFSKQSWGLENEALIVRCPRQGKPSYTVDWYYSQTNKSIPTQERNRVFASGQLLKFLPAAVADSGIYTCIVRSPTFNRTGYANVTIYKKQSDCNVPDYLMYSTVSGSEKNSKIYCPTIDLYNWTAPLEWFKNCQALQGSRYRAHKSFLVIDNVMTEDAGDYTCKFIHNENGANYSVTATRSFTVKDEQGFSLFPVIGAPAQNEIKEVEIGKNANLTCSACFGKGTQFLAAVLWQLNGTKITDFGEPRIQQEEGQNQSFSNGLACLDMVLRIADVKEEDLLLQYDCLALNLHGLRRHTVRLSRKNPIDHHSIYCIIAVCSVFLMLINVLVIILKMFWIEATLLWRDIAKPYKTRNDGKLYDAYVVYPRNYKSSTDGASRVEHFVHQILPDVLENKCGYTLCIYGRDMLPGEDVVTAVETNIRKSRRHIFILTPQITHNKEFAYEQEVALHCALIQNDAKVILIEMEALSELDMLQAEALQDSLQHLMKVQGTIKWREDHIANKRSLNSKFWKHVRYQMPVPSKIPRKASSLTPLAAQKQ
Large screens that a line does not name were inactive.

O=C(O)CCC(=O)N1CC[C@H](c2nc3ccccc3s2)C1	none
COc1ccc(Cl)cc1NC(=O)CCCn1nc([N+](=O)[O-])c(Cl)c1C	none
COc1cc(NC(=O)c2ccc([N+](=O)[O-])cc2Cl)ccc1NC(=O)c1ccco1	none
O=C(Cc1ccc(O)c(Cl)c1)NCc1cccnc1N1CCCCCCC1	none
Cc1ccnc(NC(c2ccncc2)c2ccc3cccnc3c2O)c1 (configuration not stated)	none
COc1ccc(Cl)cc1/C=C1\C(=O)Nc2ccc(Br)cc21	ST2 inh 35%
Cc1cc2oc(-c3ccc4c(c3)OCCO4)cc(=O)c2cc1C	none
Cc1cccc(NC(=O)CN2CCCN(Cc3cccc(F)c3)S2(=O)=O)c1	none
CCN(CC)CCn1c(SCC(=O)N2CCC(C)CC2)nc2c(sc3ccccc32)c1=O	none
Cc1ccccc1NC(=O)c1ccco1	none
O=C1CCc2cc(S(=O)(=O)N3CCc4ccccc4C3)ccc2N1	none
COc1ccc(C(=O)Nc2cccc(-c3nc4cc(C)ccc4o3)c2)cc1[N+](=O)[O-]	none
Cc1ccccc1NC(=O)C(NS(=O)(=O)c1cccs1)C(C)C (configuration not stated)	none
CCN(Cc1noc(CC(C)C)n1)C(=O)C1CC=CCC1 (configuration not stated)	none
Cc1ccc(NC(=O)CCN2C(=O)S/C(=C\c3ccccc3)C2=O)cc1	none
c1ccc(OCCOc2ccc(-c3cc(C4CCNCC4)[nH]n3)cc2)cc1	none
N#CC1=C(N)n2c(nc3ccccc32)NC1c1ccc(F)cc1 (configuration not stated)	none
N#Cc1nc(COc2ccccc2F)oc1N1CCCC1	ST2 inh 53%
Cc1c(C(C)NCc2ccc(F)c(F)c2)cnn1-c1ccccc1 (configuration not stated)	none
Cc1ccc(-c2csc(NC(=O)CCCC(=O)O)n2)c(C)c1	none
O=C(c1ccc2c(c1)C1C=CCC1C(c1ccc([N+](=O)[O-])cc1)N2)N1CCCC1 (configuration not stated)	ST2 inh 40.0%
CC(C)N(CCCNC(=O)C1CCCN1c1nnc(N2CCCC2=O)s1)Cc1ccccc1 (configuration not stated)	ST2 inh 34%
COc1cccc(N2CCN(C3CCC(C)C3)CC2)c1 (configuration not stated)	ST2 inh 31%
C=CCNc1nc(-c2ccccc2)cc(C(F)(F)F)c1C#N	none
Cc1cccc(C(=O)Nc2ccc(C)c(OCc3cc(=O)n4cccc(C)c4n3)c2)c1	ST2 inh 33.0%
CN(C)CCNc1cc(-c2ccc(Cl)cc2F)c2cc[nH]c2n1	ST2 inh 30.0%
O=[N+]([O-])c1cc(N=Cc2nc(-c3ccccc3F)oc2O)ccc1Cl	none
CN1C(=O)C(=Cc2cn(CCOc3ccccc3Cl)c3ccccc23)C(=O)N(C)C1=O	none
COc1ccccc1Nc1nc(-c2ccc([N+](=O)[O-])cc2)nc2ccccc12	none
COc1ccccc1N1CCN([C@@H]2[C@H](O)[C@H](CO)O[C@@H]2CNC(=O)c2cccc(F)c2)CC1	none
CC1CC(=O)Nc2cc([N+](=O)[O-])ccc2N1 (configuration not stated)	none
CN(C)Cc1c(N)cccc1O	none
Cc1ccc2c(c1)C1C=CCC1C(c1ccccc1Cl)N2 (configuration not stated)	ST2 inh 33.0%
O=C(CCc1cccnc1)N[C@@H]1c2ccccc2C2(CCNCC2)[C@H]1O	none
COc1ccc(-c2csc(NC(=O)C3CC=CCC3C(=O)O)n2)cc1 (configuration not stated)	none
CCN(CCNC(=O)c1cc(-c2ccncc2)nc2ccccc12)c1ccccc1	none
CCc1cc2c(=O)c(-c3nc4ccccc4s3)coc2cc1OC	none
COc1ccc(C=NS(=O)(=O)c2ccccc2)c(OC)c1	none
Cc1ccc(NC(=O)c2cc3cc(Br)ccc3oc2=O)c([N+](=O)[O-])c1	none
CN(Cc1ccc2nsnc2c1)C(=O)c1cc(COc2cccc(F)c2)[nH]n1	none
O=C(O)c1c(NC(=O)c2cccc3ccccc23)sc2c1CCCC2	none
CN1CC(=O)N2C[C@@H](NS(=O)(=O)NCc3ccccc3)C[C@H]2C1=O	none
CC(=O)Nc1ccc(/C=C2/SC(=Nc3ccccc3)NC2=O)cc1	ST2 inh 31%
Cc1cccc(N2C(=O)CC(Sc3nccc(C)n3)C2=O)c1 (configuration not stated)	none
CCSc1nc2c(c(=O)[nH]1)C(c1ccccc1)C1=C(CC(C)(C)CC1=O)N2 (configuration not stated)	none
COc1cc(NC(=O)c2noc3c2CCC3)cc(OC)c1OC	none
COc1ccc(-c2csc(=Nc3ccccc3)n2CCCN(C)C)cc1	ST2 inh 44.0%
CCN(CC)C(=O)C1=C(C)Nc2nc3ccccc3n2C1c1ccncc1 (configuration not stated)	none
CCc1ccc(S(=O)(=O)N=C2C=C(Nc3ccccc3)C(=O)c3ccccc32)cc1	ST2 inh 79.0%
C=CCSc1nnc2c(n1)OC(c1ccncc1)N(C(C)=O)c1ccccc1-2 (configuration not stated)	none
CC(NC(=O)c1cc(-c2ccncc2)nc2ccccc12)c1ncn[nH]1 (configuration not stated)	none
O=C(Nc1cccc(F)c1)c1ccccc1Br	none
CC(=O)c1ccc(OC(=O)c2cc3cc(Br)ccc3oc2=O)cc1	none
COc1ccc(C(=O)N2Cc3[nH]cnc3C[C@H]2c2nc(-c3ccc(OC)cc3)no2)cc1	none
Clc1ccccc1-c1nc(-c2ccccc2)no1	none
CC(=O)Nc1ccc(NC(=O)NC2(c3ccccc3)CC2)cc1	none
COc1ccc(CCN2CC34C=CC(O3)C(C(=O)NCc3ccc(F)cc3)C4C2=O)cc1OC (configuration not stated)	none
CCOC(=O)N1CCN(C(=O)CN(c2cccc(Cl)c2C)S(C)(=O)=O)CC1	none
O=C(O)c1ccc(CN2C[C@H](O)C[C@H]2c2nc(-c3ccccc3)no2)cc1	none
CCCc1nnc([C@H]2CCN(Cc3ccc(CO)o3)C2)o1	none
O=C(NC1CC1)c1ccccc1[N+](=O)[O-]	none
CCC(Cn1ccnc1)NC(=O)c1ccc2c(c1)nnn2C (configuration not stated)	none
CCNc1nc(C)c(C(=O)N2CCN3CCN(C)C(=O)C3C2)s1 (configuration not stated)	none
c1ccc(-c2ccccc2OCCCCN2CCOCC2)cc1	none
CCOC(=O)c1cnc2c(C)c(Cl)ccc2c1Nc1ccc(C(=O)O)cc1	none
Oc1oc(-c2ccc(Cl)cc2)nc1C=Nc1ccccc1Br	ST2 inh 31.0%
COc1ccc(OCC(=O)Nc2ccc(Br)cc2F)cc1	none
CCOc1ccc(C(=O)Nc2cccc(OCc3cc(=O)n4cc(Cl)ccc4n3)c2)cc1	ST2 inh 31.0%
COc1ccc(CNc2ccccc2[N+](=O)[O-])cc1	ST2 inh 38%
